Screening results: PubChem, National Center for Advancing Translational Sciences (NCATS)
TrxR1 substrate = qHTS Assay for Substrates of Mammalian Selenoprotein Thioredoxin Reductase 1 (TrxR1): qHTS | Thioredoxin reductase 1, cytoplasmic (Rattus norvegicus), O89049 | purified TrxR1 substrate turnover, NADPH consumption readout | Potency, µM (titrated, usually from 114 µM), for the others: top-dose activity change, negative = substrate turnover | 390,000 tested, 0.01% active | AID 588456, 2011; note: % is set by controls: 0 for no effect and ±100 for the full control effect; nearly all actives have a fitted effect of over 50% in size
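Rat TrxR1, dispensed at 90 nM, was prereduced with 400 uM NADPH (final) for 5 min at ~22 deg C, then incubated with compound 15 min before 400 uM selenite. A first-read NADPH fluorescence drop versus no-compound background flagged substrates.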
IDH1 R132H inh = qHTS for Inhibitors of mutant isocitrate dehydrogenase 1 (IDH1): qHTS; Isocitrate dehydrogenase [NADP] cytoplasmic (Homo sapiens), O75874; IDH1-R132H enzyme, NADPH consumption, diaphorase/resazurin fluorescence; Potency, µM (series often up to 76.6 µM), without a hit: at the highest dose activity change, negative = inhibition, actives largely listed as inhibitors; 390,000 tested, 0.093% active; AID 602179, 2012; note: % is set by controls: 0 for no effect and ±100 for the full control effect; nearly all actives have a fitted effect of over 65% in size
Target sequence (O75874 whole entry R132H, stated change not applied): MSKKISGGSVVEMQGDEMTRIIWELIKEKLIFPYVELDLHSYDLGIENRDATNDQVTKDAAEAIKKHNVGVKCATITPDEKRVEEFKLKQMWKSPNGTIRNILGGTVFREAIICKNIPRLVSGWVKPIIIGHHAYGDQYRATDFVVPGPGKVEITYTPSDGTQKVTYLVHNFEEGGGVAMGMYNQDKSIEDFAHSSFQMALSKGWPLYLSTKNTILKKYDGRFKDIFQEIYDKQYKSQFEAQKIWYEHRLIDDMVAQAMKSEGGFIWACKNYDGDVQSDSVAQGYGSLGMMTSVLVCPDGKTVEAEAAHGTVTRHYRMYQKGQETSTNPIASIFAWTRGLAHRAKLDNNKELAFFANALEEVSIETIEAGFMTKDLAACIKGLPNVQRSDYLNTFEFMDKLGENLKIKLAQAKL
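IDH1-R132H (0.5 ug/mL dispensed) in pH 7.5 Tris buffer was preincubated 30 min with compound, then given a substrate mix of 0.016 mM NADPH and 2 mM alpha-KG for 80 min at room temperature; remaining NADPH was read by diaphorase/resazurin fluorescence.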
GLP-1R inv ag = qHTS of GLP-1 Receptor Inverse Agonists (Inhibition Mode); Glucagon-like peptide 1 receptor (Homo sapiens), P43220; HEK293 GLP-1R CRE-luciferase, luminescence, 24 h; GLP-1R form is constitutively active; Potency, µM (doses to about 38.3 µM), without a hit: top-dose activity change, negative = inhibition, hits mostly inhibitors; 410,000 tested, 1.6% active; AID 624417, 2012; note: % is set by controls: 0 for no effect and ±100 for the full control effect; nearly all actives have a fitted effect of over 55% in size
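Seeding at 200 cells/uL, 12 h culture, 24 hr compound treatment, then luciferase reagent and a luminescence read; cells are HEK293 stably expressing a constitutively active GLP-1R plus cAMP-responsive luciferase.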
GLP-1R agonist = qHTS of GLP-1 Receptor Agonists | Glucagon-like peptide 1 receptor (Homo sapiens), P43220 | HEK293 GLP-1R CRE-luciferase, luminescence, 4-6 h; cells express a hypersensitive GLP-1R form | Potency, µM (highest dose often 45.6 µM), inactives show top-dose activation, usual class: activators | 380,000 tested, 0.007% active; note: % of control where 0% means no effect
TrxR1 inh = qHTS Assay for Inhibitors of Mammalian Selenoprotein Thioredoxin Reductase 1 (TrxR1): qHTS; recombinant rTrxR1, NADPH fluorescence consumption, selenite substrate; Potency, µM (highest dose often 114 µM), for inactives: at the top dose activity change, negative = inhibition, actives largely listed as inhibitors; 390,000 tested, 1% active; note: % is set by controls: 0 for no effect and ±100 for the full control effect; nearly all actives have a fitted effect of over 65% in size
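Rat TrxR1 (90 nM in the dispensed reagent) was pre-reduced with 400 uM NADPH for 5 min at room temperature, then incubated with compound for 15 min. After 400 uM selenite was added, NADPH fluorescence (Ex 340/Em 450 nm) was followed for 8 min.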
HEK293 tox = qHTS of GLP-1 Receptor Inverse Agonists: Cytotox Screen | HEK293 cAMP-luciferase reporter cells, luminescence, 24 h | Potency, µM (top dose mostly 38.3 µM), for the others: top-dose activity change, negative = inhibition, actives largely listed as inhibitors | 410,000 tested, 0.13% active | AID 624418, 2012;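 note: loss of luciferase light is scored as toxicity; % is set by controls: 0 for no effect and ±100 for the full control effect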
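Quantitative HTS format, 1536 wells, 200 cells/uL seeded. Compounds: 23 nL, 24 h, 37 °C. Detection: luciferase reagent, luminescence at 12 min RT; decreased signal taken as cytotoxic.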
The depositor's hits bear a star; ? = inconclusive; . = not tested or not shown; [ ] = remark or other dose. Shown are actives, neighbours in structure and some others; about 2.7% of the full set was active somewhere. Calls come from the whole dose curve; as a rule, active = well fitted curve in the direction sought with a large enough effect; inconclusive = small, poorly fitted or top-dose-only effect, or another doubt; inactive = no such curve, though single readings can be large; an effect the other way counts as inactive or inconclusive. Potency is the fitted concentration of half-maximal effect.

SMILES | TrxR1 substrate | IDH1 R132H inh | GLP-1R inv ag | GLP-1R agonist | TrxR1 inh | HEK293 tox
Cc1c(NS(=O)(=O)c2ccc(Br)cc2)c(=O)n(-c2ccccc2)n1C | -3% | -5% | 12% | 2% | 12% | 4%
CCC(Sc1nnc(-c2ccc(C)c(Cl)c2)n1CC)C(=O)Nc1nccs1 (configuration not stated) | -2% | 9% | 6.3µM* | 7% | 2% | 0%
COc1ccc(-c2cc(-c3ccco3)[nH]c(=O)c2C#N)cc1OC | 46% | 0% | 76% | 9% | 16µM* | -1%
CCOc1ccc(-n2nc(CO)c(C(=O)NCc3cccc(OC)c3)n2)cc1 | 75% | -15% | -18% | . | 105% | -1%
COC(=O)c1scc(-c2ccc(C)cc2)c1S(=O)(=O)Nc1cc(C)c(Cl)cc1OC | -6%[57.1 µM] | -15% | 10µM* | . | 25%[57.1 µM] | -1%
Clc1ccc2c(N/N=C/c3ccccc3Br)ccnc2c1 | -4% | -5% | -18% | 0% | -3% | 13%[1.53 µM]
COc1cc(OC)c(OC)cc1CN(C)C(c1ccccc1)c1nnnn1-c1ccccc1C (configuration not stated) | 4%[57.1 µM] | 6% | 11µM* | 9% | 3%[57.1 µM] | -6%
CN(CCO)c1nc(-c2cccs2)nc2ccccc12 | -10% | . | . | . | -1% | .
CCN(CC(=O)Nc1cc(Cl)ccc1C)C(=O)CCOc1ccccc1C | 4% | -5% | -8% | -1% | 40µM* | 15%
C[C@H](Cc1ccc(O)c(O)c1)[C@@H](C)Cc1ccc(O)c(O)c1 | 8%[57.1 µM] | . | . | . | 13µM* | .
O=C(CCc1ccccc1)c1c(O)cc(O)cc1O | 2% | 22% | ? | 1% | 20µM* | 0%
COc1ccccc1CNc1cc(-c2ccccc2)nc2nncn12 | -2% | 4% | -10% | . | 35µM* | -5%
COCC1=C(C(=O)OC(C)OC(=O)OC(C)C)N2C(=O)C(NC(=O)/C(=N/OC)c3csc(N)n3)[C@H]2SC1 (some centres not stated) | . | . | . | -2% | . | .
C=CCc1cc(C=O)cc(OCC)c1OCc1ccc(Cl)cc1 | 2% | 2% | ? | -4% | 13% | -6%
CN1CCN(c2ccc(S(=O)(=O)N3CCCCC3)cc2NC(=O)/C=C/c2ccc(OC(F)F)cc2)CC1 | 9% | 1% | ? | 0% | 31% | ?
Cc1ccccc1Cn1cc(CCC(=O)NC(C)c2ccccc2)c2ccccc21 (configuration not stated) | -7% | 0% | ? | . | -6% | -2%
Cc1c(C(c2cc(O)ccc2O)c2c(C)n(C)n(-c3ccccc3)c2=O)c(=O)n(-c2ccccc2)n1C | 0% | -6% | 42% | -9% | 71µM* | 6%
COc1cc(NC(=S)N2CCC(C(O)(c3ccccc3)c3ccccc3)CC2)cc(OC)c1 | 0% | -1% | 10µM* | -5% | 8% | 4%
Cc1ccc(N2C(=O)N(CC(=O)Nc3ccc(F)c(F)c3)C(=O)C2C)cc1 (configuration not stated) | -5% | 6% | ? | -14% | 0% | 2%
O=C(NC(c1ccc(Cl)cc1)c1ccsc1)C1CCN(Cc2ccc(Oc3ccccc3)cc2)CC1 (configuration not stated) | . | . | 10µM* | 2% | . | -24%
CCN(c1ccccc1C)S(=O)(=O)c1nnc(NC(=O)c2ccc(OC)c(OC)c2)s1 | 6%[11.4 µM] | -13% | -8% | . | 9% | 2%
Cc1ccc(N2CCN(C(=O)c3c(C)oc4nc(C)nc(N5CCCC5)c34)CC2)c(C)c1 | -6% | -3% | ? | . | -2% | -4%
CN(CC(=O)Nc1ccc(F)cc1)C(=O)c1cn(-c2ccccc2)nc1-c1cccs1 | -4% | 15% | ? | -1% | 10% | 6%
O=C(Nc1nc2ccc(F)cc2s1)c1nc(S(=O)(=O)Cc2ccccc2)ncc1Cl | 1% | -5% | ? | . | 3.5µM* | ?
CCOc1ccc(CCNC(=O)c2c(C)oc3ncnc(N4CCOCC4)c23)cc1 | 2% | -2% | -4% | . | 8% | 0%
SMILES | TrxR1 substrate | IDH1 R132H inh | GLP-1R inv ag | GLP-1R agonist | TrxR1 inh | HEK293 tox
O=[N+]([O-])c1ccc(COc2ccc(CN3CCOCC3)cc2)cc1 | 6% | 13% | ? | 7% | 7% | -4%
COc1cccc(CNc2nc(NC(C)C)nc3ccsc23)c1OC | . | . | 11µM* | -2% | . | ?
CC(=O)Nc1nonc1-c1nnc(SCc2ccccc2Cl)n1C | 11% | 7% | 10% | . | 21% | 0%
CCOC(=S)SCC(=O)Nc1nc(-c2ccc(Br)cc2)cs1 | -5% | -14% | 0% | -4% | 5% | 5µM*
O=[N+]([O-])c1c(Nc2cccc(O)c2)cc(Cl)c2nonc12 | -16% | -1% | ? | -7% | 0.89µM* | ?
Cc1cc2ccccn2c1C(=O)c1ccc([N+](=O)[O-])cc1[N+](=O)[O-] | -1%[57.1 µM] | 7% | -5% | 2% | 3.2µM* | 0%
CC(C)CN1C(=O)/C(=C/c2ccco2)NC1=S | -10% | 3% | -17% | 0% | -73% | ?
C[C@@H](O)[C@@H]1C(=O)N2C(C(=O)O)=C([C@H]3CCCO3)S[C@H]12 | . | . | . | 0% | . | .
COc1ccc(C2Nc3ccccc3C(=O)N2c2ccc(Cl)cc2)cc1COc1ccc(NC(C)=O)cc1 (configuration not stated) | 37% | . | . | . | 37% | .
CCOC(=O)c1ccc(N2C(=O)c3n[nH]c(C)c3C2c2ccc(OC)cc2OC)cc1 (configuration not stated) | -6% | -17% | ? | 0% | 18%[57.1 µM] | -2%
CC(C)N(C(C)C)S(=O)(=O)c1ccc(N2CCc3ccccc3C2)nc1 | 10% | 2% | 7.9µM* | 18% | 2% | 0%
S=C(Nc1ccccc1)Nc1ccc(OCc2ccc(Cl)cc2Cl)cc1 | 1% | 3% | ? | -7% | 0% | ?
Cc1ccc(O)c(-c2cc(-c3ccccc3[N+](=O)[O-])[nH]n2)c1 | 1% | 1% | ? | -1% | 11% | ?
Cc1ccc(S(=O)(=O)N2CCN(c3nc(-c4cnccn4)nc4ccccc34)CC2)cc1 | 1% | . | . | . | -1% | .
